# KCNH2 3.1 block – blocks the human KCNH2 3.1 channel isoform; activity change, % (tested at about 1.8 µM); U2OS KCNH2 3.1, thallium flux FluxOr; stronger effect = lower value; hit rate 0.95% among 340,000;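 active = maximum activity change below -70%; inconclusive = maximum activity change from -70% to -50%; inactive = maximum activity change above -50%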;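 also: thallium influx rate constant from kinetic fluorescence after stimulation buffer; % is scaled to controls: 0 for no effect and ±100 for the full control effect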
#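 Measured as rate of thallium-driven FluxOr signal in transduced U2OS cells carrying the 3.1 channel, read kinetically for 2 min upon stimulation; values are rate constants scaled to DMSO control wells.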
# RXFP1 antagonist – blocks the human relaxin receptor RXFP1 | AID 1259400 | activity change, negative = inhibition, % at 57.5 µM | HEK293-RXFP1, relaxin-stimulated cAMP HTRF, 30 min; stronger effect = lower value | Q9HBX9 | hit rate 0.59% among 350,000;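 active = activity change of -60% or lower, but not beyond a set lower limit; inconclusive = change between -60% and -40%, or beyond the set limit; inactive = change above -40%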; also: % is scaled to controls: 0 for no effect and ±100 for the full control effect
# PTHR1 agonist – PTHR1 (human) receptor agonism; hit rate 0.075% among 410,000; Q03431; Potency, µM (series often up to 115 µM), inactives show at the highest dose activation, hits mostly activators; HEK293 GP2 PTHR1 cells, GloSensor cAMP luminescence, 1 h; also: potency is read from the fitted curve at half-maximal effect; nearly all actives have a fitted effect of over 55% in size
#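 HEK-293-derived GP2 cells expressing PTHR1 and a GloSensor cAMP reporter, 3,000/well, plated overnight, given luciferin plus IBMX (each 0.5 mM as added) for 1 h at 37 °C, then compound for 1 h at 37 °C. Luminescence was read after 15 min at room temperature.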
# Glioma ERSR ind – inducers of ER stress response in human glioma cells; U87-MG GRP78 promoter luciferase reporter, 16 h; Potency, µM, for the others: at the highest dose activation, actives largely listed as activators; hit rate 0.02% among 420,000; also: potency is read from the fitted curve at half-maximal effect; series mostly up to about 76 µM; % of control where 0% means no effect; nearly all actives have a fitted effect of over 35% in size
#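 Stably transfected U87-MG glioma cells carrying a GRP78-based luciferase sensor; 16 h compound incubation. Luminescence end-point read 10 min after Bright-Glo addition at room temperature.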
# RXFP1 ag – agonists of human relaxin receptor RXFP1. Q9HBX9. HEK293T-RXFP1 cAMP TR-FRET, 30 min; response scale: percent of porcine relaxin response, buffer zero. Potency, µM (doses to about 57.5 µM), inactives show top-dose activation, most hits filed as activators. hit rate 0.3% among 370,000. AID 2676; also: potency is read from the fitted curve at half-maximal effect; % is scaled to controls: 0 for no effect and ±100 for the full control effect; nearly all actives have a fitted effect of over 60% in size
#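 Agonist response is measured as cAMP accumulation in an RXFP1-transfected HEK293T line under PDE4 inhibition. Values are scaled between buffer-only and 29 nM porcine relaxin, and EC50s come from standard Hill equation fits.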
# hERG WT inh – KCNH2 (human, wildtype) channel inhibition. Q12809. U2OS, BacMam KCNH2, thallium flux FluxOr; stronger effect = lower value. activity change, % at 1.84 µM. hit rate 0.37% among 340,000. AID 720551;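 active = maximum activity change below -70%; inconclusive = maximum activity change between -70% and -50%; inactive = maximum activity change above -50%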; also: % is scaled to controls: 0 for no effect and ±100 for the full control effect
#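 U2OS cells were transduced with wild-type KCNH2 virus (2.03 x 10^8 / mL) for 4 h at room temperature, then cultured overnight at 37 C. Thallium flux was read with FluxOr dye. Rate constants were normalized to DMSO controls.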
# An asterisk follows results filed as active; i = inactive; u = inconclusive; x = not tested or not shown; [ ] = another dose, or the depositor's remark. Shown are actives, neighbours in structure and some others; about 1.4% of the full set was active somewhere. Unless noted, calls follow the shape of the dose curve; as a rule, active = well fitted curve in the direction sought with a large enough effect; inconclusive = small, poorly fitted or top-dose-only effect, or another doubt; inactive = no such curve, though single readings can be large; an effect the other way counts as inactive or inconclusive.
SMILES,KCNH2 3.1 block,RXFP1 antagonist,PTHR1 agonist,Glioma ERSR ind,RXFP1 ag,hERG WT inh
COc1ccc(/C=C/C(=O)Nc2ccc(OC)cc2[N+](=O)[O-])cc1,-85.2*,-1.9,-14.2%,-4.9%,3.0%,-5.1
COc1ccc(OC)c(NC2c3ncccc3C(=O)N2Cc2ccco2)c1 (stereo unspecified),-80.0*,16.6,i,-1.6%,1.8%,6.2
OCCOCCNc1ncnc2nc[nH]c12,-207.2*,x,-3.0%,-4.9%,-0.1%,-4.4
CCOC(=O)c1cnc2c(-c3ccc(Cl)cc3)cnn2c1C,-0.3,-14.7,-7.5%,4.9%,2.5%,-4.9
c1ccc(COc2ccc(OCCCNC3CCCC3)cc2)cc1,u,-86.1*,-15.0%,0.8%,1.1%,42.0
CN(C)CCCN1c2ccccc2Sc2ccc3ccccc3c21,u,-62.6*,23.3%,-2.6%,x,32.6
Cc1cccc(N(C)S(=O)(=O)c2ccc3c(c2)C(C)(C)C(=O)N3C)c1,-1.9,-4.2,-3.0%,4.6%,-1.1%,3.8
COc1ccc(-c2coc3cc(O[C@@H]4O[C@H](CO)[C@@H](O)[C@H](O)[C@H]4O)ccc3c2=O)cc1,-151.3*,x,-20.8%,-3.1%,x,2.2
Cc1cc(S(=O)(=O)Nc2ccc(C(=O)NCC3(N4CCCCC4)CCCCC3)cc2)ccc1F,-48.2,-76.8*,i,-4.9%,0.2%,14.9
COc1ccc(CCn2c(O)cc3nn(-c4nc5ccccc5s4)c(=O)c-3c2C)cc1,5.4,-70.3*,-14.6%,-7.5%,-0.4%,-6.5
O=C(O)COn1c(-c2ccccc2)nc2ccc(Cl)cc21,13.9,4.8,-19.3%,1.8%,1.2%,i
c1ccc(-c2cnn3c(-c4ccccc4)c(-c4ccccc4)nc3n2)cc1,-89.0*,-2.0,-12.2%,-0.9%,5.6%,-135.1*
O=C(/C=C/c1ccc(OC(F)F)cc1)Nc1cccc(S(=O)(=O)N2CCOCC2)c1,-72.3*,-10.6,-36.7%,7.9%,-0.1%,-38.6
CN(CC(=O)Nc1ccc(F)cc1)CC(=O)N(C)C1(C#N)CCCCC1,-115.0*,-7.4,22.7%,6.9%,3.2%,0.3
CC(NC(=O)C(=O)N1CCCCC1)C(c1cccs1)N1CCN(Cc2ccccc2)CC1 (stereo unspecified),-3.5,-66.3*,-0.7%,-4.1%,2.8%,5.4
COc1ccccc1CNC(=O)CCC(=O)Nc1nnc(C)s1,-3.9,-5.8,i,-4.3%,2.0%,-297.7*
C=CCNc1ccc(N2C(=O)CCCC2=O)cc1[N+](=O)[O-],-1.1,-3.2,i,-2.7%,-4.2%,-13.9
Cc1sc(-n2c(C)cc(/C=C3\SC(=S)NC3=O)c2C)c(C#N)c1C,11.0,-105.5*,-44.3%[57.5 µM],u,1.1%,-8.5
Cc1cc(C)nc(SCC(=O)NC2CCCC2)n1,9.4,-9.2,-34.4%,-5.3%,1.8%,-9.7
COc1ccc(/C=C2\CC/C(=C\c3ccc(OC)c(OC)c3)C2=O)cc1OC,12.3,-13.9,-3.9%,-2.7%,-0.3%,-2.1
C#Cc1ccc(CN2CCN(CCc3ccccc3)C(CCO)C2)cc1 (stereo unspecified),-73.5*,3.4,u,-2.7%,-0.4%,11.7
Cc1ccc(S(=O)(=O)N2CCC(=O)N(C(COCc3cccc(C)c3)C(C)C)CC2)cc1 (stereo unspecified),u,x,-18.5%,-4.4%,1.5%,2.5
Cc1[nH]c2ccccc2c1/C=C/c1ccc2ccccc2n1,x,x,x,-5.9%,x,x
CCn1c(CN2CCN(Cc3ccc(C)cc3)C(CCO)C2)nc2ccccc21 (stereo unspecified),-98.3*,-14.6,i,1.2%,0.5%,-24.9
COc1cc(/C=N/NC(=O)c2ccncc2)ccc1OCC(=O)Nc1ccccc1,-28.9,-73.5*,i,-7.3%,-2.2%,-7.8
SMILES,KCNH2 3.1 block,RXFP1 antagonist,PTHR1 agonist,Glioma ERSR ind,RXFP1 ag,hERG WT inh
COn1c(-c2ccccc2)nc2ccc(Cl)cc21,-94.1*,-6.9,-10.2%[57.5 µM],6.1%,2.0%,-6.2
CCOC(=O)c1cc2c(=O)n3ccccc3nc2n(Cc2ccco2)c1=NC(=O)c1ccccc1OCC,-4.0,-5.4,-30.0%,-3.9%,28.2µM*,4.8
COc1ccc2c(C)cc(=O)[nH]c2c1,-95.0*,6.9,i,-2.2%,4.2%,-4.8
COC(=O)c1ccc(C(=O)Nc2ccc3c(c2)C(=O)NC3=O)cc1,-95.9*,2.4,18.3%,-2.0%,4.1%,11.9
CC(C)CCNC(=O)[C@@H](c1ccccc1)N1Cc2ccccc2C1=O,x,x,25.2%,-2.9%,0.0%,x
COc1cc([N+](=O)[O-])ccc1NC(=O)COC(=O)c1n[nH]c2ccccc12,-2.8,2.4,-31.0%,-0.4%,4.1%,-8.1
Cc1nc(Cl)c(C(=O)NCCC(C)C)c(C)c1[N+](=O)[O-],-3.4,4.1,i,3.1%,2.3%,4.4
S=c1[nH]nc(CSCCOc2ccc(Cl)cc2Cl)o1,-165.6*,-17.9,-76.3%,2.4%,1.6%,-154.4*
Cc1cc(-c2ccc(C)c(S(=O)(=O)Nc3cccc(C)n3)c2)on1,x,-11.8,-21.4%,-0.2%,3.3%,x
CCOc1cc(-c2ccc(OC(=O)c3ccccc3)c(OC)c2)cc(=O)c2c(C)oc(C)c12,x,-97.7*,-8.1%,-0.2%,2.9%,x
CCOc1ccccc1CN1CCN(S(=O)(=O)c2ccccc2)CC1,x,x,-93.3%,-3.6%,-3.6%,x
COC(=O)c1cc(S(=O)(=O)N(C)C2CCCCC2)cn1C,1.7,7.2,i,-2.5%,0.0%,-1.4
O=C(COC(=O)c1ccccc1Cl)NC(=O)NCc1ccccc1,-226.3*,-4.2,-40.7%,2.0%,0.5%,-139.3*
CCc1ccc(/C=C2\SC(N3CCCC3)=NC2=O)cc1,24.6,-10.8,-13.0%,2.7%,-0.7%,-2.0
COc1cc(C(=O)N/N=C/c2ccc(OC(=O)c3ccccc3Cl)cc2)ccc1O,-11.1,-91.4*,-42.8%,-0.7%,-0.4%,2.2
Cc1ccc(NC(=O)CSc2ccc3nnc(-c4cccnc4)n3n2)cc1,-1.8,0.4,i,-3.4%,u,12.8
Cc1cc(C)n2c(NC3CCCCC3)c(CC(C)C)nc2n1,x,x,-21.8%,x,x,x
CCOc1ccc(OCCn2c(=S)[nH]c3ccccc32)cc1,-34.2,-63.2*,-26.0%,4.5%,2.3%,-20.4
C=CCNCCCCOc1ccc(OCc2ccccc2)cc1,u,-2.1,-20.7%,-3.6%,2.9%,x
